# Results published in publication PMC5540273 (PLoS ONE, 2017).
# Legend:
# PFTK1 = tested on: T1, PFTK1
# T1 construct: gene CDK14
# PIP5K2C = tested on: T2, PIP5K2C
# T2 construct: gene PIP4K2C
# 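Further: kd values determined as follow-up on hits from a single-replicate KINOMEscan panel screen.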
smiles,measurement,setting,value
COc1cc2nccc(Nc3ccc(NC(=O)c4ccc(C)cc4)c(O)c3)c2cc1OC.Cl [GW440132],Kd,PFTK1,> 10 µM
same,Kd,PIK3C2B,> 10 µM
same,Kd,PIK3CA,> 10 µM
same,Kd,PIK3CG,> 10 µM
CS(=O)(=O)c1ccc(-c2c(-c3ncn[nH]3)sc(N3CCOCC3)c2C#N)cc1,Kd,PIK3CA,0.021 µM
COc1cc2ncn(-c3cc(OCC4CCCO4)c(C(N)=O)s3)c2cc1OC (centres unmarked) [GSK204607],Kd,PIP5K1C,7.7 µM
COc1ccc(CNC(=O)NC2CCN(c3ccnc(Nc4cc(OC)c(OC)c(OC)c4)n3)C2)cc1 (centres unmarked) [GSK1379748],Kd,PIP5K2C,0.6 µM
COc1ccc(Nc2nccc(-c3cccc(NC(=O)c4cc5cc(F)ccc5[nH]4)c3)n2)cc1 [GSK1229782],Kd,PIP5K2C,1.4 µM
